Compound activity as filed in PubChem BioAssay.
A selection: hits, their analogues and other compounds. The true share with any hit is near 0.92%.
Mtb UGM inh: blocks M. tuberculosis UGM enzyme. P9WIQ1. purified UGM, fluorescence polarization probe displacement. inhibition, % at 10 µM. hit rate 0.06% among 320,000. AID 504406; in the data active means inhibition above about 10%, passing the limit was not always enough
Target sequence (P9WIQ1 whole entry, looked up): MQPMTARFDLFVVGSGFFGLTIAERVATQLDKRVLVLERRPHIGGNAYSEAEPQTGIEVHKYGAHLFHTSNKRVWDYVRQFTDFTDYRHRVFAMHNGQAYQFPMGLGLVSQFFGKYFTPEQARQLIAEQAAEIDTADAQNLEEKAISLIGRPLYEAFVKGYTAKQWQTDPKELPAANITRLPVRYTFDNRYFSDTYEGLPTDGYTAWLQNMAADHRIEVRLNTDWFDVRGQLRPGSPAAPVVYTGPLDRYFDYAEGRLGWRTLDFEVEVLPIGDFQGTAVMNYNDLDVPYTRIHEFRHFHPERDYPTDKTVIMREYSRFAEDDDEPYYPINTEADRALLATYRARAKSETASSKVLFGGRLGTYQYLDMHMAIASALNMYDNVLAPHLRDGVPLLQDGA
RecA intein inh: Mtb RecA intein splicing inhibition; P9WHJ3; cell-free RecA intein splicing, fluorescence; inhibition, % (no concentration beside the values); hit rate 0.75% among 290,000; AID 2221; in the data active means inhibition above about 30%;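 further: 0% = vehicle wells and 100% = reference inhibitor control wells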
Mtb bLac sens: beta-lactam sensitization of Mtb H37Rv; M. tuberculosis H37Rv growth with meropenem, percent inhibition; inhibition, % at 25 µM; hit rate 0.27% among 330,000; AID 434955; call rule not given here;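 further: growth measured after seven days incubation then overnight dye step; 0% = bacteria only wells and 100% = bacteria with antibiotic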
FadD28 FP inh: blocks FadD28 binding to the bisubstrate probe. AID 588549. fluorescence polarization. hit rate 0.22% among 360,000. inhibition, % at 12.5 µM; in the data active means inhibition above about 8.5%, passing the limit was not always enough
Mtb hypoxia rep: Mtb hypoxia fluorescent reporter inhibition | fluorescence inhibition, % (concentration not given with the values) | M. tuberculosis hypoxia-regulated fluorescent reporter, fluorescence | AID 1159583 | hit rate 0.1% among 300,000; in the data active means fluorescence inhibition mostly above about 23%, no sharp cut-off; inactive means mostly below about 17%
Rv3671c protease: inhibits the M. tuberculosis serine protease Rv3671c; inhibition, % at 5.96 µM; hit rate 0.048% among 320,000; in the data active means inhibition above about 38%;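 further: extracellular domain of Rv3671c used as enzyme; 0% = enzyme with DMSO and 100% = no enzyme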
The depositor's hits bear a star; . = not tested or not shown.

SMILES	Mtb UGM inh	RecA intein inh	Mtb bLac sens	FadD28 FP inh	Mtb hypoxia rep	Rv3671c protease
CCOC(=O)Cc1c(C)c2c(C)[nH]nc2oc1=O	-2	39*	0	-3	5	-4
O=C(O)C1Nc2c(Cl)cc(Cl)cc2C2C=CCC12 (stereo not drawn)	0	6	-13	14*	-3	3
Cc1c(/C=C2\NC(=O)NC2=O)c2ccccc2n1C	1	-4	1	1	-10	0
OCCN(CCO)c1ccc(C(c2ccccc2Cl)c2ccc(N(CCO)CCO)cc2Cl)c(Cl)c1	.	32*	2	3	7	19
CCOCCCn1c(=NC(=O)c2cccs2)c(C#N)cc2c(=O)n3ccccc3nc21	16*	-166	-10	-3	14	2
Oc1c(Br)cc(Br)cc1Oc1ccc(Br)cc1Br	1	39*	-4	.	.	-16
COc1ccc(/C=C2\SC(=S)N(CCC(=O)Nc3cccc(O)c3)C2=O)cc1OC	1	2	-3	-1	7	-42
Cc1ccsc1/C=C1/SC(N2CCOCC2)=NC1=O	.	1	97	.	48*	-17
O=C1C(Cl)=C(NCC2CCCO2)C(=O)N1C1CCCCC1 (stereo not drawn)	2	.	-9	-2	-3	0
COc1ccc(C=NNc2cc(N(C)C)nc(N(C)C)n2)cc1	.	.	.	.	-20	.
O=C(Nc1nc2ccccc2s1)c1ccc2sc([C@H]3C[C@H](O)[C@@H](CO)O3)nc2c1	.	.	.	-7	.	.
COc1ccc(C=NNC(=O)c2ccc(N3CCCC3=O)cc2)cc1	.	.	.	.	4	.
CCOC(=O)N(NC(=O)C(O)(C(C)C)C(C)C)c1ccccc1	1	1	-1	1	16	-1
CN(C)C(=O)Oc1ccc(-c2nnco2)cc1	1	-2	10	-4	.	2
COc1ccc(-n2c(SCC(=O)Nc3ccc(Cl)cc3)nc(O)c(Cc3ccccc3)c2=O)cc1	1	12	-3	5	1	2
COc1ccc(-n2cnnc2SC(C)c2nc3sc(C)c(C)c3c(=O)[nH]2)cc1 (stereo not drawn)	.	-5	.	.	.	.
NC(=S)NN=Cc1ccc(-c2ccc(S(=O)(=O)Nc3ncccn3)cc2)o1	.	.	-2	23*	7	10
Cc1cccc(N/C=C/C(=C(C#N)C#N)N(C)C)c1	0	-4	21	11*	4	7
CCN(CC)c1ccc(C(=C2C=CC(=[N+](CC)CC)C=C2)c2ccc(N(CC)CC)cc2)cc1	.	.	.	-1	100*	.
CC1CCN(C(=O)C2CCN(c3ncnc4c3nc3n4CCCCC3)CC2)CC1	3	-6	100	1	28*	-4
CCc1cc(C(=O)NNC(=S)NCc2ccccc2)cs1	4	6	3	0	11	-9
C/C(=N\NC(=O)C1CC1)c1cccnc1	2	-2	-2	-4	.	0
CCC(C)NC(=O)CCC(=O)OC1O[C@H]2OC3(C)CC[C@H]4[C@H](C)CCC(C1C)C24OO3 (stereo partly drawn)	3	-1	-8	-3	74*	.
CCOC(=O)C1=C(O)/C(=C/c2cn(CC(=O)NCC3CCCO3)c3ccccc23)SC1=Nc1ccc(C)cc1 (stereo not drawn)	22*	.	12	-2	2	11
CCCCCCCCCCCCCCCC[n+]1cccc2ccccc21	0	.	17	17*	10	1
SMILES	Mtb UGM inh	RecA intein inh	Mtb bLac sens	FadD28 FP inh	Mtb hypoxia rep	Rv3671c protease
COc1ccc(NC(=O)CSc2nccc(C)n2)cc1	4	-7	8	0	.	-3
O=C(O)CCCN1C(=O)/C(=C/c2ccc(-c3nc4ccccc4s3)o2)SC1=S	0	-19	73	8.6*	8	-4
O=C(/C=C(\c1ccc(Cl)cc1)n1cncn1)c1ccc(Cl)cc1	3	8	51	-1	36*	-7
O=C(CCl)Nc1ccccc1Sc1ccccc1	1	.	99	0	14	-3
COc1ccc(/C=C/C(=O)Nc2ccc(OC)nc2)cc1	1	.	92	-2	-1	2
C/C=C/C=C\C(=O)Nc1cccc(C2=NOC3(C2)C[C@@H](C(N)=O)N(C(=O)c2cc([N+](=O)[O-])cc([N+](=O)[O-])c2C)C3)c1 (stereo partly drawn)	0	4	24	-6	.	-9
COc1ccccc1NC(=O)Nc1nnc([C@H]2C[C@H](O)[C@@H](CO)O2)s1	.	.	.	-5	.	.
CC(C)CN(C(=O)c1ccc(-n2cncn2)c([N+](=O)[O-])c1)C1CCS(=O)(=O)C1 (stereo not drawn)	4	-4	-11	22*	6	0
COc1ccccc1-c1ccc2nnc(SCC(=O)N3CCCC3)n2n1	4	0	0	-2	1	3
CCCn1c(=O)[nH]c(=O)c2c1nc(-c1ccccc1OC(F)F)n2CCOC	-1	0	-21	-1	7	0
O=C(Nc1ccc(C(=O)N2CCCCC2)cc1)C1CCCCC1	0	0	-11	0	18	2
Cc1[nH]n(-c2ccccc2)c(=O)c1C(=O)Nc1ccccc1	-1	4	-4	-1	4	10
N#C/C(=C\c1ccc(O)c(O)c1)C(=O)NCCc1ccccc1	-2	.	-2	11*	.	2
O=C(O)CCS(=O)(=O)c1nc(-c2cccs2)cc(C(F)(F)F)n1	0	25	.	-2	12	-5
CCSc1nnc(NC(=O)[C@H](C)N2C(=O)C3CC=CCC3C2=O)s1 (stereo partly drawn)	-1	-3	100	-1	30*	0
COc1ccc(N2C(=O)CSC2c2ccc(F)cc2)cc1 (stereo not drawn)	2	1	8	0	5	-2
CCCCCCn1c(N2CCC(C(N)=O)CC2)nc2c1c(=O)[nH]c(=O)n2C	0	3	1	-1	.	11
CSC(=NS(=O)(=O)c1ccc(N)cc1)NS(=O)(=O)c1cccs1	.	.	.	17*	9	.
CC(CC(=O)Nc1ccccn1)=NNC(=O)c1ccc(C)cc1	.	.	.	.	4	.
O=C(N/N=C/c1cc(Br)ccc1OC(=O)c1ccc(Br)cc1)c1ccncc1	1	3	100	0	.	28
CN(C)CCCN(C(=O)c1ccc2c(c1)CCCC2)c1nc2ccc(Cl)cc2s1	-2	5	100	-4	38*	2
Cc1[nH]n(-c2ccccc2)c(=O)c1C(=O)c1ccc([N+](=O)[O-])cc1	3	4	3	1	13	-11
O=S(=O)(O)c1cccc2c(N=Nc3ccc(O)c4ncccc34)cccc12	1	10	9	28*	16	27
CCN(CC)c1ccc(/C=C2\C(=O)NC(=S)N(C)C2=O)o1	-7	-2	95	-3	58*	-15
O=C(Cn1nnc(-c2ccc(F)cc2)n1)Nc1cccc(S(=O)(=O)N2CCCC2)c1	2	.	11	-2	35*	-33
CC(C)(C)c1ccc(NC(=O)C(=O)C2C(=O)Nc3ccccc32)cc1 (stereo not drawn)	-2	0	29	27*	1	4
O=c1[nH]cc(N=Cc2cc([N+](=O)[O-])ccc2O)c(=O)[nH]1	-1	50*	6	.	.	-6
